Inconclusive results are not listed. Calls of active or inactive are those of the source. Unless noted, the call rests on the fitted dose curve; in most records, active means well fitted curve in the direction sought with a large enough effect in the repeat runs; inconclusive means weak or mixed curves; inactive means flat fitted curve, though single readings scatter.
Columns and labels:
[1] = qHTS assay to test for compound auto fluorescence at 535 nm (green) in HEK293 cells (AID 720680)
[2] = qHTS assay to test for compound auto fluorescence at 460 nm (blue) in HEK293 cell free culture (AID 720681)
How it was run: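 Test compounds were pinned into cell-free culture medium (DMEM with 10% FBS) and fluorescence was read directly at Ex/Em 405/460 nm. Signals were expressed as fluorescence equivalents of triamterene, with DMSO vehicle as control.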

[3] = qHTS assay to test for compound auto fluorescence at 535 nm (green) in HEK293 cell free culture (AID 720682)
How it was run: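 Using fluorescein as calibrant, autofluorescence was quantified at 485/535 nm in cell-free DMEM containing 10% FBS after pintool addition of compound or vehicle.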

[4] = qHTS assay to test for compound auto fluorescence at 590 nm (red) in HEK293 cell free culture (AID 720683)
How it was run: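 Tox21 10K library compounds were pinned into cell-free DMEM with 10% FBS and fluorescence was read at excitation 540 nm. Activity is expressed as Rose Bengal sodium equivalency.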

[5] = qHTS assay to test for compound auto fluorescence at 590 nm (red) in HepG2 cell free culture (AID 720684)
How it was run: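 Measured in medium alone (MEM containing 10% FBS) following pintool addition of compound; emission at 590 nm with 540 nm excitation, referenced to Rose Bengal sodium.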

[6] = qHTS assay to test for compound auto fluorescence at 460 nm (blue) in HepG2 cell free culture (AID 720685)
How it was run: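 Compound (23 nL) or DMSO pinned into cell-free MEM with 10% FBS; blue fluorescence read at 405/460 nm excitation/emission, expressed as auto-fluorescence equivalency to triamterene.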

[7] = qHTS assay to test for compound auto fluorescence at 535 nm (green) in HepG2 cell free culture (AID 720686)
[8] = qHTS assay to test for compound auto fluorescence at 460 nm (blue) in HepG2 cells (AID 720687)
How it was run: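 Cells (2,000/well in MEM with 10% FBS) attached overnight at 37 C, then were exposed to compound or DMSO for 1 hr at 37 C, 5% CO2. Fluorescence read at Ex/Em 405/460 nm, expressed as triamterene-equivalent signal.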

[9] = target: Glucocorticoid receptor (Homo sapiens) (UniProt P04150); test: qHTS assay to identify small molecule antagonists of the glucocorticoid receptor (GR) signaling pathway (AID 720692; active means well fitted inhibition curve with a large enough effect in the signal ratio in the repeat runs, not every such curve was filed as active; the % refers to the signal ratio; further: potency means the concentration at half of the fitted maximal effect)
Sequence of Glucocorticoid receptor (Homo sapiens) (P04150 whole entry, looked up): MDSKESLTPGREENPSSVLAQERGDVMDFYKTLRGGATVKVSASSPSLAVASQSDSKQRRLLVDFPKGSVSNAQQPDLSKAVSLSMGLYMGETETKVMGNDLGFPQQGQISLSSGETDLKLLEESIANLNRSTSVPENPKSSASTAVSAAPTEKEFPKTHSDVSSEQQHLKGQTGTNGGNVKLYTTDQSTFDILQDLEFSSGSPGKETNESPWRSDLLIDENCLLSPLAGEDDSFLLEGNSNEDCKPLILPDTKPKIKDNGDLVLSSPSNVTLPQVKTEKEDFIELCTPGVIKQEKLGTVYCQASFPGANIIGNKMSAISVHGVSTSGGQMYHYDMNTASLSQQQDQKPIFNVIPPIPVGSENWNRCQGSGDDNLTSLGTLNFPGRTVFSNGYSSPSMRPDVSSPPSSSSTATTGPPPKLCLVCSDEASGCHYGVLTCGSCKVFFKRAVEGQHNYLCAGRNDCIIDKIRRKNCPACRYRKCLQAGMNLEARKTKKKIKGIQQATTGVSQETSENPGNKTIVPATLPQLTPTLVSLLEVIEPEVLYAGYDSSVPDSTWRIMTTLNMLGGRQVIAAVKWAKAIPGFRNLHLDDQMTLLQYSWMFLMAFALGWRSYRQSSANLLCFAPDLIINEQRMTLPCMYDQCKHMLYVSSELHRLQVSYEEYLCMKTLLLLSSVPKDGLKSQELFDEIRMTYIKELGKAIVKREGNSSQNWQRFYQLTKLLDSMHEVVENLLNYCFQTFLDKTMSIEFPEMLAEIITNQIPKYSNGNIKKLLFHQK
How it was run: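 Cells plated, rested 4 h at 37 C/5% CO2; compounds in DMSO pin-transferred; dexamethasone added to 5 nM final; 18 h at 37 C; B/G FRET substrate added, 2 h room temperature; fluorescence measured.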

[10] = target: Glucocorticoid receptor (Homo sapiens) (UniProt P04150); test: qHTS assay to identify small molecule agonists of the glucocorticoid receptor (GR) signaling pathway (AID 720691; active means well fitted activation curve with a large enough effect in the signal ratio in the repeat runs, not every such curve was filed as active; the % refers to the signal ratio)
How it was run: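 Agonist mode in a HeLa line carrying a GRE-controlled beta-lactamase reporter. Compounds act for 18 h at 37 C before a 2 h room-temperature FRET substrate step and fluorescence reading.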

Measured: Potency

CCOP(=O)(OCC)O/C(=C/Cl)c1ccc(Cl)cc1Cl
active: [9] 49 µM
not listed: [10]
inactive: all other assays above

Brc1ccccc1
inactive: all assays above

CCCCCCC#N
not listed: [6] | [9] | [10]
inactive: all other assays above

O=C(C(Cl)(Cl)Cl)C(Cl)(Cl)Cl
inactive: all assays above

C/C(=C\c1ccccc1)[N+](=O)[O-]
not listed: [6] | [9] | [10]
inactive: all other assays above

O=C(O)COc1ccc(Cl)cc1
not listed: [10]
inactive: all other assays above

Cn1sc(Cl)cc1=O
inactive: all assays above

c1ccc(C2CC2)c(OCC2=NCCN2)c1
inactive: all assays above

O=S(=O)(O)C(F)(F)C(F)(F)C(F)(F)C(F)(F)F
not listed: [10]
inactive: all other assays above

CNC(C)Cc1ccccc1OC (stereo unspecified)
not listed: [10]
inactive: all other assays above

O=C(Nc1ccccc1)Nc1cnns1
not listed: [10]
inactive: all other assays above

IC(I)=C(I)I
not listed: [6] | [9] | [10]
inactive: all other assays above

ClCC(Br)CBr (stereo unspecified)
not listed: [10]
inactive: all other assays above

CCBr
not listed: [6] | [9] | [10]
inactive: all other assays above

CC(=O)CCC(C)=O
inactive: all assays above

COc1cc(CC(C)N)cc2c1OCO2 (stereo unspecified)
not listed: [10]
inactive: all other assays above

CCOP(=S)(Oc1ccc([N+](=O)[O-])cc1)c1ccccc1 (stereo unspecified)
not listed: [6] | [9] | [10]
inactive: all other assays above

CC(C)(C)c1cc([N+](=O)[O-])cc([N+](=O)[O-])c1O
not listed: [6] | [9]
inactive: all other assays above

O=C(NC(=O)c1c(F)cccc1F)Nc1ccc(OC(F)(F)C(F)OC(F)(F)F)c(Cl)c1 (stereo unspecified)
not listed: [6] | [10]
inactive: all other assays above

CC1(C)[C@H](C=C(Cl)Cl)[C@@H]1C(=O)O[C@@H](C#N)c1cccc(Oc2ccccc2)c1
not listed: [6] | [9]
inactive: all other assays above

COc1c(C(C)(C)C)cc([N+](=O)[O-])c(C)c1[N+](=O)[O-]
not listed: [6] | [10]
inactive: all other assays above

CCOP(=S)(OCC)Oc1nc(Cl)c(Cl)cc1Cl
not listed: [6]
inactive: all other assays above

C=CC(=O)NCNC(=O)C=C
not listed: [6] | [9]
inactive: all other assays above

COc1cc(Cl)c(OC)cc1Cl
not listed: [6]
inactive: all other assays above

CCCCCC[N+](=O)[O-]
not listed: [6]
inactive: all other assays above

O=C(NC(=O)c1c(F)cccc1F)Nc1cc(Cl)c(Oc2ncc(C(F)(F)F)cc2Cl)c(Cl)c1
not listed: [6] | [9]
inactive: all other assays above

C=CCCl
not listed: [6] | [9]
inactive: all other assays above

OC(c1ccc(Cl)cc1)(c1ccc(Cl)cc1)c1cccnc1
active: [9] 49 µM
not listed: [6] | [10]
inactive: all other assays above

C=CC(=O)OCCCCO
not listed: [6] | [9]
inactive: all other assays above

C=CC(C)=O
not listed: [6] | [9] | [10]
inactive: all other assays above

CCOS(C)(=O)=O
not listed: [6] | [9] | [10]
inactive: all other assays above

CC(=O)[C@H]1CC[C@H]2[C@@H]3CC[C@H]4C[C@](C)(O)CC[C@]4(C)[C@H]3CC[C@]12C
not listed: [6] | [10]
inactive: all other assays above

CC1CC(CC2CCC(N)C(C)C2)CCC1N (stereo unspecified)
not listed: [6] | [10]
inactive: all other assays above

II
not listed: [6]
inactive: all other assays above

O=C(O)CC(Cl)C(=O)O (stereo unspecified)
not listed: [6]
inactive: all other assays above

Cl/C=C\Cl
not listed: [6] | [10]
inactive: all other assays above

C=C(C#N)CCC#N
not listed: [6]
inactive: all other assays above

CC(C)(CCl)C(=O)Cl
not listed: [6] | [10]
inactive: all other assays above

CCCC(=O)Cl
not listed: [6] | [10]
inactive: all other assays above

O=C1c2ccccc2C(=O)C1C(=O)C(c1ccccc1)c1ccccc1
active: [9] 21.3 µM
not listed: [6] | [10]
inactive: all other assays above

c1ccoc1
not listed: [6] | [10]
inactive: all other assays above

CC(Cl)Cl
not listed: [6] | [9]
inactive: all other assays above

[O-][Cl+]O
not listed: [6]
inactive: all other assays above

O=S(=O)(Cl)c1ccccc1
not listed: [6] | [9] | [10]
inactive: all other assays above

Brc1ccc(Oc2ccccc2)cc1
not listed: [6] | [10]
inactive: all other assays above

CN1[C@@H]2CC[C@H]1CC(OC(=O)c1cc(Cl)cc(Cl)c1)C2 (stereo partly specified)
not listed: [6] | [9] | [10]
inactive: all other assays above

c1ccc(CN2CCNCC2)cc1
not listed: [6] | [10]
inactive: all other assays above

CC(Cl)C(C)Cl (stereo unspecified)
not listed: [6] | [10]
inactive: all other assays above

CCOc1ccc(C(C)(C)COCc2cccc(Oc3ccccc3)c2)cc1
not listed: [6] | [10]
inactive: all other assays above

Cl/C=C\C[N+]12CN3CN(CN(C3)C1)C2
not listed: [6] | [9]
inactive: all other assays above

Nc1nc(N)nc(N)n1
not listed: [6]
inactive: all other assays above

C#CCOC(C(=O)OCCN(C)C)(c1ccccc1)c1ccccc1
not listed: [6] | [9] | [10]
inactive: all other assays above

Reference: PubChem BioAssay (Tox21)
